Hck-Nef inh: inhibitors of Nef-activated human Hck kinase, primary screen, biochemical, Z-Lyte FRET, 384-well, Hck-YEEI | Tyrosine-protein kinase HCK (Homo sapiens), P08631 | Recombinant Hck-YEEI plus Nef, Z-Lyte FRET kinase assay | inhibition, % at 20 µM | 220,000 tested, 0.68% active | AID 463187, 2010;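 active = Hck-Nef kinase inhibition above about 50%, limit read from the data; inactive = inhibition below that limit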;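 also: 0% = DMSO with Hck plus Nef and 100% = Hck alone without Nef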
LYPLA1 counter: LYPLA1 inhibitors, primary screen, counter-screen for PME1 inhibitor project, biochemical, fluorescence polarization, FP-Rh probe ABPP; recombinant LYPLA1; inhibition, % at 5.9 µM; Acyl-protein thioesterase 1 (Homo sapiens), O75608; 320,000 tested, 0.16% active;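 active = inhibition above the mean of all tested compounds plus 3 SD, set per campaign, cut at about 14% in these data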;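 also: inhibitors block serine hydrolase probe labeling of LYPLA1 so polarization falls; 0% = enzyme with DMSO and 100% = wells lacking LYPLA1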
Target sequence (O75608 whole entry, looked up): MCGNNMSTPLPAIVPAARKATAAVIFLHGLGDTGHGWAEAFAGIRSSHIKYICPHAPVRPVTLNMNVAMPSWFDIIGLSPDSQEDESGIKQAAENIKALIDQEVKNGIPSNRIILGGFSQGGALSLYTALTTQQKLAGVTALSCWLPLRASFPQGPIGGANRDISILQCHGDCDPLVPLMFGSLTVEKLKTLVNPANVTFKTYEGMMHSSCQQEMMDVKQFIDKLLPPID
Rin1 Abl inh: inhibitors of Rin1-Abl protein binding, primary screen, biochemical, TR-FRET | AID 588664, 2011 | inhibition, % at 7.35 µM | Tyrosine-protein kinase ABL1 (Homo sapiens) + Ras and Rab interactor 1 (Homo sapiens), … | 360,000 tested, 0.4% active; in the data active = inhibition above about 5%, passing the limit was not always enough
PREPL inh: PREPL enzyme inhibitors, primary screen, biochemical, fluorescence polarization | 320,000 tested, 0.68% active | inhibition, % at 5.96 µM | recombinant PREPL, fluorescence polarization activity-based probe;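 also: 0% = enzyme with DMSO and 100% = wells lacking enzyme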
LYPLA2 inh: LYPLA2 inhibitors, primary screen, counter-screen for PME1 inhibitor project, biochemical, fluorescence polarization, FP-Rh probe ABPP; Acyl-protein thioesterase 2 (Homo sapiens), O95372; recombinant LYPLA2; inhibition, % at 5.9 µM; 320,000 tested, 0.38% active;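 active = inhibition above the screen-wide mean plus 3 SD, limit set per campaign, cut at about 26% in these data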;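 also: 0% = LYPLA2 with DMSO and 100% = wells lacking LYPLA2 enzyme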
Target sequence (O95372 whole entry, looked up): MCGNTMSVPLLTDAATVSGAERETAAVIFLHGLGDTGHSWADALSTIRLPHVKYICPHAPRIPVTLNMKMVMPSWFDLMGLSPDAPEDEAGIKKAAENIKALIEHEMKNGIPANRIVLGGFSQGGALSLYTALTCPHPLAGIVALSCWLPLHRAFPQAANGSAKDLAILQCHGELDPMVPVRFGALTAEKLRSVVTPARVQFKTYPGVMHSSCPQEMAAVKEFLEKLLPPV
p97 ATPase inh: inhibitors of human p97 ATPase, primary screen, biochemical; AID 1481, 2009; 220,000 tested, 0.42% active; Transitional endoplasmic reticulum ATPase (Homo sapiens), P55072; inhibition, % at 8 µM; recombinant p97 ATPase, Kinase-Glo ATP luminescence, 3 h; in the data active = inhibition above about 15%;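 also: 0% = DMSO vehicle and 100% = wells lacking enzyme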
PREPL confirm: human PREPL enzyme inhibitors, confirmation, biochemical, fluorescence polarization; recombinant PREPL, fluorescence polarization activity probe; inhibition, % at 5.96 µM; shares compounds with PREPL inh; 2,000 tested, 67% active;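 also: 0% = protein with DMSO and 100% = wells lacking protein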
* hit, by the source's call; nt = no result given. This is a sample that favours compounds with a hit; in the whole collection about 1.7% have one here. Rule as the data show it, unless noted: active = inhibition above about 43%; inactive = the rest.

SMILES | Hck-Nef inh | LYPLA1 counter | Rin1 Abl inh | PREPL inh | LYPLA2 inh | p97 ATPase inh | PREPL confirm
Cc1nn(-c2ccccc2)c(Cl)c1C(=O)NCC1CCCO1 (stereo not given) | nt | 2 | -2 | 3 | 4 | nt | nt
N#CC1(NC(=O)COC(=O)c2nc(Cl)c(Cl)c(N)c2Cl)CCCCC1 | nt | 4 | -3 | 13 | 3 | nt | nt
COC(=O)c1ccc(N2CCN(c3ccccc3)CC2)c(NC(=O)C2CC2)c1 | 2 | 0 | 5 | 50* | 4 | 1 | 39
Cc1ccc(-c2noc(C3CCCN(S(=O)(=O)c4ccc5ccccc5c4)C3)n2)o1 (stereo not given) | 1 | -5 | -3 | -18 | -8 | 4 | nt
Cc1ccc(-n2nc(C(=O)NN)c(C)c(C#N)c2=O)cc1Cl | nt | 3 | -1 | 66* | 4 | nt | 34
COc1cc(/C=N\Nc2nc3ccccc3[nH]2)cc(OC)c1OC | 1 | 6 | 0 | 43* | -3 | -1 | 22
CCOc1cc(/C=C2/SC(=S)NC2=O)ccc1OC(=O)c1ccco1 | 27 | -13 | 2 | 66* | -26 | 9 | 67*
O=C(C1=C[C@H](c2ccc(C(F)(F)F)cc2)C[C@H](OCc2ccc(CO)cc2)O1)N1CCN(Cc2ccc3c(c2)OCO3)CC1 | -4 | -3 | 3 | 46* | -4 | -6 | 44*
CCc1noc(C)c1C(=O)OC(C)C(=O)Nc1ccc(Cl)cn1 (stereo not given) | nt | 4 | 3 | -2 | 5 | nt | nt
COC(=O)c1ccc(OC(=O)CCN2c3ccccc3Sc3ccccc32)cc1 | 0 | 2 | -2 | 1 | 4 | -3 | nt
Cc1cn2nc(N)c3ccccc3c2n1 | 0 | 5 | 1 | 5 | 8 | 6 | nt
Cc1ccc(CSc2ccc3nnc(-c4ccccn4)n3n2)cc1 | 19 | -4 | -4 | 50* | 4 | 2 | 39
CCc1ccc(C(O)c2ncc(-c3cccc(C)c3)[nH]2)cc1 (stereo not given) | nt | nt | 0 | nt | nt | nt | nt
COc1cc(C=NO)nc(-c2ccccn2)c1 | nt | nt | -4 | nt | nt | nt | nt
COc1ccc(NS(=O)(=O)c2ccc(OC)c(OC)c2)cc1OC | -2 | -3 | 3 | -3 | -5 | 3 | nt
CCN(CC)c1ccc(-n2cc3c(=O)n(C)c(=O)n(C)c3c2)cc1 | 25 | 1 | 0 | 49* | 7 | -4 | 48*
COc1ccc(NC(=O)C2CC(c3ccccc3O)=NO2)cc1OC (stereo not given) | nt | -1 | -5 | 29 | -2 | nt | nt
COc1cc(C#Cc2c(-c3cncn3C)n(C)c3ccc(-c4ccc(CN5CCOCC5)cc4)cc23)cc(OC)c1 | nt | nt | -1 | 45* | nt | nt | 29
CC(=O)n1cc([C@@H]2C=C(C(=O)N3CCN(C)CC3)O[C@H](OCc3ccc(CO)cc3)C2)c2ccccc21 | nt | 1 | -2 | 46* | -4 | nt | 52*
Cc1nc(Nc2ccc(Cl)cc2)c(C#N)c(=O)[nH]1 | nt | 7 | 1 | 2 | 6 | nt | nt
COc1cc(/C=C2\SC(N3CCC(C)CC3)=NC2=O)ccc1O | nt | 1 | -5 | 44* | 8 | nt | 12
NC(=O)c1ccsc1NC(=O)COC(=O)c1cccnc1Cl | nt | nt | 1 | 0 | nt | nt | nt
C=CCC[C@@H](Cc1ccc(F)cc1)C(=O)OC[C@@H]1CCCN1C(=O)[C@H](CC=C)CC(=O)N[C@H](CO)Cc1ccccc1 | nt | nt | 0 | 44* | nt | nt | 27
Cc1ccc(CNc2ccc(N3CCOCC3)cc2)cc1 | nt | 3 | 0 | 44* | -5 | nt | 34
CN(C)c1ccc(NC(=O)c2cccc(C(=O)Nc3ccc(N(C)C)cc3)n2)cc1 | 2 | 7 | -3 | 72* | 2 | 1 | 70*
SMILES | Hck-Nef inh | LYPLA1 counter | Rin1 Abl inh | PREPL inh | LYPLA2 inh | p97 ATPase inh | PREPL confirm
COc1ccc(-c2cc(C(=O)Nc3c(C)nn(Cc4ccccc4)c3C)no2)cc1 | 3 | 0 | 0 | 13 | 7 | 3 | nt
COc1cccc(CN2CCC(Oc3ccc(C(=O)N4CCCCC4)cc3)CC2)c1 | nt | 4 | 5 | 15 | 2 | nt | nt
Cc1cc(N2CCN(C)CC2)nc2ccc(NC(=S)N3CCN(c4cccc(Cl)c4)CC3)cc12 | 6 | -2 | 1 | 47* | 5 | 2 | 33
Cc1cc(Nc2cccc(Br)c2)c2ccccc2n1 | nt | 0 | 3 | 28 | -2 | nt | nt
COC(=O)Cn1c(=NC(=O)c2ccc(S(=O)(=O)N3CCOCC3)cc2)sc2cc(S(N)(=O)=O)ccc21 | nt | 13 | -1 | -11 | 0 | nt | nt
CC1(c2nnc(-c3ccccc3)o2)CC(c2ccc(Cl)cc2)=NO1 (stereo not given) | 25 | -1 | 0 | -32 | 13 | nt | nt
O=C(COc1cc(Cl)ccc1Cl)N1CCNC1=O | nt | nt | 0 | nt | nt | nt | nt
c1cc2c(cc1CNc1ccc(N3CCOCC3)cc1)OCO2 | nt | nt | 1 | 57* | nt | nt | 34
CN1c2ccsc2/C(=N/Nc2ccccc2)CS1(=O)=O | 3 | -3 | -2 | 48* | 3 | 5 | 27
COc1ccc(C(=O)N/C(=C\c2ccccc2)C(=O)NC(CCSC)C(=O)O)cc1 (stereo not given) | -1 | 3 | 2 | 3 | 1 | 4 | nt
CN(C)c1ccc(C(CN)c2c[nH]c3ccccc23)cc1 (stereo not given) | 15 | 2 | 1 | 61* | 2 | 3 | 57*

Screens from PubChem BioAssay.
